NPC1 promoter act – qHTS Assay for NPC1 Promoter Activators; 320,000 tested, 2.4% active; AID 485313, 2010; Huh7 NPC1 promoter luciferase reporter, 24 h; Potency, µM (top dose mostly 9.22 µM), without a hit: top-dose activation, actives largely listed as activators; note: % of control where 0% means no effect; nearly all actives have a fitted effect of over 60% in size
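Readout is luciferase luminescence, reflecting NPC1 promoter activation in stably transfected Huh7 cells after 24 h compound exposure at 37 °C in reduced-serum medium with 10% FBS.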
Rab9 prom act – qHTS Assay for Rab9 Promoter Activators; Huh7 Rab9 promoter-luciferase reporter, luminescence, 24 h; Potency, µM (series often up to 9.22 µM), for inactives: at the top dose activation, negative = inhibition, most hits filed as activators; 320,000 tested, 2.8% active; AID 485297, 2010; note: % of control where 0% means no effect; nearly all actives have a fitted effect of over 60% in size
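Measured in stably transfected Huh7 cells bearing a Rab9 promoter–luciferase construct: 24 h compound treatment at 37 °C, followed by luminescence detection.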
ELG1 genotox – qHTS screen for small molecules that induce genotoxicity in human embryonic kidney (HEK293T) cells expressing luciferase-tagged ELG1; HEK293T ELG1-luciferase reporter, luminescence, 16 h; Potency, µM (titrated, usually from 46 µM), without a hit: top-dose activity change, positive = activation, actives largely listed as activators; 330,000 tested, 1.3% active; AID 504466, 2011; note: % of control where 0% means no effect; nearly all actives have a fitted effect of over 60% in size
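Luminescence read-out: rising ELG1-luciferase signal, reflecting elevated ELG1 protein under genetic stress, flags genotoxic compounds. Cells were treated for 16 hr at 37 °C before ONE-Glo detection.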
KinaseGlo FLuc – Counterscreen for Luciferase (Kinase-Glo TM) Inhibition | Luciferin 4-monooxygenase (Photuris pensylvanica), Q27757 | Kinase-Glo luciferase, ATP luminescence, 8 min | Potency, µM (top dose mostly 38.3 µM), inactives show at the highest dose activity change, negative = inhibition, hits mostly inhibitors | 200,000 tested, 0.28% active | AID 1379, 2008; note: % is set by controls: 0 for no effect and ±100 for the full control effect; nearly all actives have a fitted effect of over 60% in size
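Compounds were added to a substrate mix at pH 7.2 (50 mM imidazole, 10 uM ATP, within the enzyme's linear range), followed by Kinase-Glo detection reagent; luminescence was measured after 8 minutes at ambient temperature.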
SMN2 splice up – qHTS Assay for Enhancers of SMN2 Splice Variant Expression; HEK293 SMN2-luciferase splicing reporter, luminescence, 30-36 h; Potency, µM (top dose mostly 46.1 µM), inactives show top-dose activity change, positive = activation, hits mostly activators; 210,000 tested, 2.8% active; AID 1458, 2008; note: % of control where 0% means no effect; nearly all actives have a fitted effect of over 55% in size
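HEK293 cells carry an SMN2 minigene-luciferase reporter in which exon 7 inclusion puts luciferase in frame. Cells were seeded at 2000 cells/well, attached for 10-12 hours, then exposed to compounds for 30-36 hours at 37C before ONE-Glo luminescence.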
FLuc modulator – qHTS profiling assay for firefly luciferase inhibitor/activator using purifed enzyme and Km concentrations of substrates (counterscreen for miR-21 project); 360,000 tested, 6.9% active; Potency, µM (series often up to 57.5 µM), for the others: at the top dose activity change, negative = inhibition, usual class: inhibitors; purified FLuc, Km substrates, luminescence inhibition;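 note: plate controls were vehicle for no effect and reference inhibitor for full effect; nearly all actives have a fitted effect of over 55% in size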
Target sequence (P08659 whole entry, looked up): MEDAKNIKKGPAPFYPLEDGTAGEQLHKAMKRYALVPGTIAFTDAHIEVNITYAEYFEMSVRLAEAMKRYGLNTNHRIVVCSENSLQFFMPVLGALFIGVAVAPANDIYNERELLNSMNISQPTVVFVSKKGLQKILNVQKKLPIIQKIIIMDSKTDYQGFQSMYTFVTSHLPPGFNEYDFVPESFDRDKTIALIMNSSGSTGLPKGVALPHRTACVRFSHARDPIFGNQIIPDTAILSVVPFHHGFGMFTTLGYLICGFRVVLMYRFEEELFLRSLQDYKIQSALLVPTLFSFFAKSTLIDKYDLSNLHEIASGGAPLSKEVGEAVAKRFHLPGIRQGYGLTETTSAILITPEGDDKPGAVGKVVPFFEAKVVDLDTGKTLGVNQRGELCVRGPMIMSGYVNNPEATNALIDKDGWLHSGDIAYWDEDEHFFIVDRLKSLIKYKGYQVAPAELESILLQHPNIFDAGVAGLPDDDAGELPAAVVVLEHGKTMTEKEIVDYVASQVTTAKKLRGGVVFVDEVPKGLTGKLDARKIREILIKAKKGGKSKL
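Purified P. pyralis luciferase, 10 nM final, with Km-level 10 uM D-luciferin and 10 uM ATP in 50 mM Tris acetate pH 7.5, 10 mM Mg acetate, 0.01% Tween-20, 0.05% BSA; 6-point qHTS titration about 60 µM downward; luminescence read.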
Active calls of the source: *; [ ] = dose if it differs, or a comment. Only some compounds are listed: those with a hit (about 7.3% of all), similar ones and a draw of the others. Calls come from the whole dose curve; as a rule, active = well fitted curve in the direction sought with a large enough effect; inconclusive = small, poorly fitted or top-dose-only effect, or another doubt; inactive = no such curve, though single readings can be large; an effect the other way counts as inactive or inconclusive. Potency is the fitted concentration of half-maximal effect.

For O=C(Cn1cc(C(=O)c2ccncc2)c(=O)c2cc(F)ccc21)Nc1ccc(Cl)cc1 the results were FLuc modulator 6%.
For COC(=O)c1c(-c2ccc(C)cc2)csc1NC(=O)c1c(-c2ccccc2)noc1C the results were NPC1 promoter act -2%, Rab9 prom act -1%, ELG1 genotox -2%, KinaseGlo FLuc 3%, SMN2 splice up 68% and FLuc modulator 0%.
For CC(C)N=C1NN=C(c2ccc(Cl)c(Cl)c2)CS1 the results were NPC1 promoter act 1.4µM*, Rab9 prom act 0.35µM*, ELG1 genotox 2.1µM*, KinaseGlo FLuc -10%, SMN2 splice up 5µM* and FLuc modulator 3.4µM*.
`COC(=O)CN1C(=O)S/C(=C/c2cc(C)n(C)c2C)C1=O` gave NPC1 promoter act 4µM*, Rab9 prom act 3.5µM*, ELG1 genotox inconclusive, KinaseGlo FLuc -2%, SMN2 splice up 27% and FLuc modulator 9.5µM*.
O=C(N/N=C/c1cn(-c2ccccc2)nc1-c1cc2ccccc2o1)c1c[nH]c2ccccc12 was read as NPC1 promoter act 1.8µM*, Rab9 prom act 1.4µM*, ELG1 genotox inconclusive, KinaseGlo FLuc -1%, SMN2 splice up 4µM* and FLuc modulator 1.9µM*.
For Cn1nccc1C(=O)OCC(=O)Nc1nc(-c2ccccc2)cs1 the results were NPC1 promoter act 11%, Rab9 prom act 11%, ELG1 genotox inconclusive, KinaseGlo FLuc 14%, SMN2 splice up 10% and FLuc modulator inconclusive.
`CCCCc1nn2c(=O)cc(COC(=O)CNC(=O)c3ccccc3C)nc2s1` gave FLuc modulator -7%.
Cc1cccc(OCC(=O)N(Cc2cccc(Cl)c2)Cc2ccco2)c1C was read as SMN2 splice up -29% and FLuc modulator -4%.
COc1ccc(N2CCN(C(=O)C3CCN(S(=O)(=O)c4cccc5nonc45)CC3)CC2)cc1 was read as FLuc modulator -3%.
`O=C(Nc1nc(-c2ccc(Cl)s2)cs1)c1ccccc1` gave NPC1 promoter act 14%, Rab9 prom act 29%, ELG1 genotox 11%, KinaseGlo FLuc 18%, SMN2 splice up -25% and FLuc modulator 27µM*.
For CN(C)c1ccnc2sc(C(=O)c3ccc(Br)cc3)c(N)c12 the results were NPC1 promoter act inconclusive, Rab9 prom act inconclusive, ELG1 genotox -2%, KinaseGlo FLuc -1%, SMN2 splice up 22µM* and FLuc modulator inconclusive.
CCC1Oc2ccccc2N(CC(=O)NCc2ccccc2)C1=O (centres undefined) was read as FLuc modulator -4%.
For Cc1ccccc1NC(=O)Cn1cnc2c(oc3nc4c(cc32)CCCC4)c1=O the results were NPC1 promoter act 1%, Rab9 prom act 10%, ELG1 genotox 6% and FLuc modulator -14%.
COc1ccc2nc(Nc3ccc4c(c3)OCO4)sc2c1 was read as NPC1 promoter act inconclusive, Rab9 prom act 4.5µM*, ELG1 genotox 5.8µM*, KinaseGlo FLuc -7%, SMN2 splice up inconclusive and FLuc modulator inconclusive.
Screening O=C1c2ccccc2C(=O)N1CCOc1ccccc1Cl returned NPC1 promoter act -2%, Rab9 prom act -1%, ELG1 genotox 0% and FLuc modulator -1%.
`Cc1nc2cc(NC(=O)c3ccc([N+](=O)[O-])s3)ccc2s1` gave NPC1 promoter act 19%, Rab9 prom act inconclusive, ELG1 genotox inconclusive and FLuc modulator 3.8µM*.
For Cc1cc(C)cc(NC(=O)Nc2cccnc2)c1 the results were NPC1 promoter act 3%, Rab9 prom act 2%, ELG1 genotox 3% and FLuc modulator inconclusive.
Screening Cn1c(CNc2ccc(Cl)cc2)nc2ccccc21 returned NPC1 promoter act 4.5µM*, Rab9 prom act inconclusive, ELG1 genotox 4.6µM*, KinaseGlo FLuc -6%, SMN2 splice up 7.1µM* and FLuc modulator 6.7µM*.
For COc1cc(/C=C/c2noc(-c3ccccc3O)n2)cc(OC)c1OC the results were NPC1 promoter act 22%, Rab9 prom act 27%, ELG1 genotox 10%, KinaseGlo FLuc -1%, SMN2 splice up 13% and FLuc modulator 0%.
For O=C(/C=C/C=C/c1ccccc1)c1ccco1 the results were NPC1 promoter act inconclusive, Rab9 prom act 25%, ELG1 genotox 15% and FLuc modulator 3µM*.
For COc1ccc(-c2ncc3ccccn23)cc1 the results were NPC1 promoter act 5%, Rab9 prom act inconclusive, ELG1 genotox 11%, KinaseGlo FLuc -3%, SMN2 splice up inconclusive and FLuc modulator inconclusive.
For CCc1ccc2c(CN(C)Cc3ccccc3OC)cc(=O)oc2c1 the results were NPC1 promoter act 0%, Rab9 prom act 0%, ELG1 genotox 14% and FLuc modulator 17µM*.
Screening CCN(CC)CCN1C(=O)C(=O)/C(=C(/O)c2ccc(OC)cc2)C1c1cccs1 (centres undefined) returned NPC1 promoter act 15%, Rab9 prom act 6%, ELG1 genotox -3%, KinaseGlo FLuc -4%, SMN2 splice up -1% and FLuc modulator inconclusive.
O=C(NNC(=O)c1ccc(NC(=O)c2ccccc2)cc1)Nc1ccccc1 was read as NPC1 promoter act -1%, Rab9 prom act -4%, ELG1 genotox 18%, KinaseGlo FLuc -4%, SMN2 splice up -1% and FLuc modulator -12%.
Screening O=C(Cn1nnc2ccccc21)c1ccc(Br)cc1 returned NPC1 promoter act 30%, Rab9 prom act inconclusive, ELG1 genotox 10% and FLuc modulator 24µM*.
Screening O=C(NNC1=NCCCCC1)Nc1cccc(Cl)c1 returned NPC1 promoter act inconclusive, Rab9 prom act 1.1µM*, ELG1 genotox 11%, KinaseGlo FLuc 0%, SMN2 splice up 22µM* and FLuc modulator 17µM*.
For COC(=O)CN1C(=O)S/C(=C/c2ccc(N3CCCCC3)o2)C1=O the results were NPC1 promoter act 24%, Rab9 prom act inconclusive, ELG1 genotox 15%, KinaseGlo FLuc -7%, SMN2 splice up -12% and FLuc modulator 19µM*.
Screening O=C(N/N=C\c1c(O)ccc2ccccc12)c1ccc(O)cc1 returned NPC1 promoter act -41%, Rab9 prom act 3%, ELG1 genotox 23% and FLuc modulator 12µM*.
`COc1cc(OC)c(NC(=O)CC(c2cccs2)N2Cc3ccccc3C2=O)cc1Cl` (centres undefined) gave FLuc modulator -14%.
Screening CCOC(=O)c1cnn2c(C)cc(-c3ccccc3)nc12 returned NPC1 promoter act inconclusive, Rab9 prom act 3.5µM*, ELG1 genotox 9.2µM*, KinaseGlo FLuc 0%, SMN2 splice up 32µM* and FLuc modulator 19µM*.
